# Results published in ChEMBL document CHEMBL3988442, “University of Dundee, Small-Polar-MMV Screening Library” (2021).
# In all, about 69,000 compounds went through this assay and about 1,000 (1.4%) showed an effect of 50% or more. This excerpt belongs to a sample that is enriched for strong results.
# Test system: Leishmania donovani
# Assay: Leishmania intramacrophage assay
# Format: functional, organism-based
# Set-up: scale not given: in the data most compounds retested in dose-response had high values
compound,measurement,setting,value
COCCN1C[C@@H]2CN(Cc3cccc(C)n3)C[C@@H]2C1=O.O=C(O)C(F)(F)F,Percent Effect,"30 µM, 30.03 µM",25.64%
COCC1CC2(CCN(CC3CC3)CC2)CN1Cc1ccccn1.O=C(O)C(F)(F)F.O=C(O)C(F)(F)F (centres undefined),Percent Effect,"30.3 µM, […]",40.82%
Fc1cnc(N2CCCC3(CCN(Cc4ccoc4)C3)C2)nc1.O=C(O)C(F)(F)F.O=C(O)C(F)(F)F (centres undefined),Percent Effect,"30.3 µM, […]",13.62%
Cc1cccc(C)c1NC(=O)CNC(C)Cc1ccsc1 (centres undefined),Percent Effect,"30.3 µM, […]",11.71%
O=C(O)C(F)(F)F.O=C(O)C(F)(F)F.c1cncc(OC[C@@]23CCO[C@@H]2CCN(Cc2cccs2)C3)c1,Percent Effect,"30.3 µM, […]",13.49%
CCOC(=O)N1CCC(NC(C)Cc2cc(C)n[nH]2)CC1 (centres undefined),Percent Effect,"30.3 µM, […]",11.64%
COc1ccc(-n2nnnc2C2(NCc3ccco3)CCCCC2)cc1,Percent Effect,"30.3 µM, […]",-17.59%
Cc1cccc(-c2ncc(CNC(C)Cc3ncccc3C)cn2)c1 (centres undefined),Percent Effect,"30.3 µM, […]",-19.51%
Cc1ccc(N2CCC3(CN(CCO)CCC3(F)F)C2)nn1.O=C(O)C(F)(F)F (centres undefined),Percent Effect,"30.3 µM, […]",39.18%
Cc1oncc1C(=O)N1CC[C@H]2[C@H](C[C@@H](CN3CCCC3)N2C)C1.O=C(O)C(F)(F)F.O=C(O)C(F)(F)F,Percent Effect,"30.3 µM, […]",25.5%
CCS(=O)(=O)NC[C@]12COC[C@H]1CN(Cc1cccnc1OC)C2.O=C(O)C(F)(F)F.O=C(O)C(F)(F)F,Percent Effect,"30.3 µM, […]",-3.146%
Cc1noc(C)c1CN1CC[C@H]2C[C@@H](c3nccs3)O[C@@H]2C1,Percent Effect,"30 µM, 30.03 µM",15.1%
Cc1cc(CC(C)NC2CCSCC2)[nH]n1 (centres undefined),Percent Effect,"30.3 µM, […]",3.441%
Cc1ccc(O[C@@H]2C[C@H]3CN(C(=O)Cc4ccccn4)CCN3C2)cc1.O=C(O)C(F)(F)F.O=C(O)C(F)(F)F,Percent Effect,"30.3 µM, […]",11.94%
O=C(O)C(F)(F)F.O=C1Nc2ccccc2C12CCN(Cc1nccs1)CC2,Percent Effect,"30.3 µM, […]",18.81%
Cc1cc(N2CCC(NC(C)Cc3ccsc3)CC2)nc(C)n1 (centres undefined),Percent Effect,"30.3 µM, […]",70.01%
Cc1ccc(CN2CCO[C@H]3[C@@H](OCc4cccnc4)CC[C@@H]32)o1.O=C(O)C(F)(F)F.O=C(O)C(F)(F)F,Percent Effect,"30.3 µM, […]",19.54%
Fc1cnccc1CN1CCC2(CCNCC2)C1,Percent Effect,"30.3 µM, […]",25.89%
CC(Cc1cccc(F)c1)NCc1cnc(N2CCN(C)CC2)nc1 (centres undefined),Percent Effect,"30.3 µM, […]",97.99%
OCCN1CCC(F)(F)C2(CCN(c3cccnc3)C2)C1 (centres undefined),Percent Effect,"30.3 µM, […]",51.95%
FC1(F)CCNCC12CCN(c1cccnc1)C2.O=C(O)C(F)(F)F.O=C(O)C(F)(F)F (centres undefined),Percent Effect,"30.3 µM, […]",9.392%
COc1cccc(Cn2cc(C3=CCN(CCO)CC3)cn2)c1,Percent Effect,"30.3 µM, […]",22.79%
Cc1cc(CC(C)NC2CCN(CC(C)C)CC2)[nH]n1 (centres undefined),Percent Effect,"30.3 µM, […]",19.46%
Cc1cc(N2CCC(NC(C)Cc3ccsc3)CC2)nc(N)n1 (centres undefined),Percent Effect,"30.3 µM, […]",71.35%
CCc1ncc(CN(CCc2ccccc2)Cc2cccs2)cn1.O=C(O)CC(O)(CC(=O)O)C(=O)O,Percent Effect,"30.3 µM, […]",-1.419%
Oc1cccc2ccc(CN3CCC4(CCNCC4)C3)nc12,Percent Effect,"30.3 µM, […]",61.55%
c1ccc(-c2ncc(CN3CCC4(CCNCC4)C3)cn2)cc1,Percent Effect,"30.3 µM, […]",24.37%
Cl.Cl.Fc1ccc2c(c1)C1(CCNCC1)CC2NC1CC1 (centres undefined),Percent Effect,"30.3 µM, […]",27.52%
CC(C)N(C)Cc1cncc2c1CCN(Cc1cccs1)C2.Cl.Cl.Cl,Percent Effect,"30.3 µM, […]",7.349%
Cc1cccc(-c2ncc(CNC(C)Cc3ccncc3)cn2)c1 (centres undefined),Percent Effect,"30.3 µM, […]",-22.9%
CC(C)CN1CCC2(COCc3cnc(-c4ccccc4)nc32)C1.O=C(O)C(F)(F)F (centres undefined),Percent Effect,"30.3 µM, […]",36%
Cl.Cl.O=c1[nH]c2ncccc2n1C1CCNCC1,Percent Effect,"30.3 µM, […]",13.74%
COc1ccccc1CCN(C)Cc1nc(N)nc(N(C)C)n1,Percent Effect,"30.3 µM, […]",17.72%
Cc1ccc(CN2C[C@@H]3[C@@H](C2)OCC(=O)N3Cc2ccncc2)s1.O=C(O)C(F)(F)F.O=C(O)C(F)(F)F,Percent Effect,"30.3 µM, […]",15.08%
O=C(O)C(F)(F)F.O=C(O)C(F)(F)F.O=C1[C@H]2CN(Cc3ccncc3)C[C@H]2CN1c1ccsc1,Percent Effect,"30.3 µM, […]",21.46%
Cn1ncc2c(N3CCCC4(CCNC4)C3)nc(C(C)(C)C)nc21 (centres undefined),Percent Effect,"30.3 µM, […]",88.19%
Cn1ncc2c(N3CCCN4CCC[C@H]4C3)nc(C(C)(C)C)nc21,Percent Effect,"30.3 µM, […]",-35.36%
CCCc1nc(N2CCCC3(CCNC3)C2)c2cnn(C)c2n1 (centres undefined),Percent Effect,"30.3 µM, […]",-7.107%
O=C(N1CCCO1)[C@@]12CCO[C@@H]1CCN(Cc1cccnc1)C2.O=C(O)C(F)(F)F.O=C(O)C(F)(F)F,Percent Effect,"30.3 µM, […]",13.9%
CCO[C@H]1CN(CC2CC2)[C@@H]2CCCO[C@H]12.O=C(O)C(F)(F)F,Percent Effect,"30.3 µM, […]",13.63%
Cc1ncsc1CN1C[C@@H]2CCCO[C@@H]2[C@H](Nc2ccccn2)C1.O=C(O)C(F)(F)F.O=C(O)C(F)(F)F,Percent Effect,"30.3 µM, […]",-3.269%
COc1cc2nc(NCc3ccc(C)nc3)nc(N)c2cc1OC,Percent Effect,"30.3 µM, […]",62.6%
COc1cc(CNCC(O)c2ccccc2F)cc2c1OCO2 (centres undefined),Percent Effect,30 µM,34.29%
Cc1ccc(C(=O)N2C[C@H]3CN(Cc4csc(C)n4)C[C@H]3C2)cn1,Percent Effect,"30.3 µM, […]",58.41%
Cc1nc(CN2C[C@@H]3CN(C(=O)c4ccncc4)C[C@@H]3C2)cs1,Percent Effect,"30.3 µM, […]",-18.13%
Cc1ccc(C(=O)N2C[C@H]3CNC[C@H]3C2)cn1,Percent Effect,"30.3 µM, […]",-11.07%
O=C(NC[C@]12COC[C@H]1CN(Cc1cccnc1)C2)c1ccno1.O=C(O)C(F)(F)F.O=C(O)C(F)(F)F,Percent Effect,"30 µM, 30.03 µM",19.24%
Cc1ccccc1-n1nc(C)c(CN(C)C(C)Cc2ccccn2)c1C.O=C(O)CC(O)(CC(=O)O)C(=O)O (centres undefined),Percent Effect,"30.3 µM, […]",17.55%
CC(C)(C)c1cn(C[C@H]2CC3CCN2C[C@@H]3C(=O)N2CCOCC2)nn1 (some centres undefined),Percent Effect,"30.3 µM, […]",-15.57%
CC(C)(O)c1cn(C[C@H]2C[C@@H]3CCN2C[C@@H]3C(=O)N2CCOCC2)nn1,Percent Effect,"30.3 µM, […]",75.59%
COCc1cn(C[C@H]2C[C@@H]3CCN2C[C@@H]3C(=O)N2CCOCC2)nn1,Percent Effect,"30.3 µM, […]",-19.8%
CN(CC1Cc2ccccc2CN1C)C(=O)Cc1cccs1 (centres undefined),Percent Effect,"30.3 µM, […]",58.51%
CN(C)[C@@H]1CN(C(=O)Cc2cccs2)[C@@H]2CCCO[C@H]12.O=C(O)C(F)(F)F,Percent Effect,"30.3 µM, […]",-12.28%
CN(C)CCN1CCN(Cc2cccs2)Cc2cccnc21.O=C(O)C(F)(F)F.O=C(O)C(F)(F)F.O=C(O)C(F)(F)F,Percent Effect,"30.3 µM, […]",-2.293%
